Reference: paper PMC4336329 (PLoS ONE, 2015)
About 14,000 (4.5%) of roughly 310,000 compounds showed an effect of 50% or more. Effects have a minus sign here. The entries come from a sample that favours strong results as a whole.

Target: human ether-à-go-go-related gene (hERG) potassium channel (human, UniProt Q12809)
Assay: primary screen, population patch clamp on CHO cells stably expressing hERG; higher = less effect of the substance
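Further: peak tail current of the secondary pulse compared with the same well before compound.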

human ether-à-go-go-related gene (hERG) potassium channel, sequence (Q12809 whole entry, looked up): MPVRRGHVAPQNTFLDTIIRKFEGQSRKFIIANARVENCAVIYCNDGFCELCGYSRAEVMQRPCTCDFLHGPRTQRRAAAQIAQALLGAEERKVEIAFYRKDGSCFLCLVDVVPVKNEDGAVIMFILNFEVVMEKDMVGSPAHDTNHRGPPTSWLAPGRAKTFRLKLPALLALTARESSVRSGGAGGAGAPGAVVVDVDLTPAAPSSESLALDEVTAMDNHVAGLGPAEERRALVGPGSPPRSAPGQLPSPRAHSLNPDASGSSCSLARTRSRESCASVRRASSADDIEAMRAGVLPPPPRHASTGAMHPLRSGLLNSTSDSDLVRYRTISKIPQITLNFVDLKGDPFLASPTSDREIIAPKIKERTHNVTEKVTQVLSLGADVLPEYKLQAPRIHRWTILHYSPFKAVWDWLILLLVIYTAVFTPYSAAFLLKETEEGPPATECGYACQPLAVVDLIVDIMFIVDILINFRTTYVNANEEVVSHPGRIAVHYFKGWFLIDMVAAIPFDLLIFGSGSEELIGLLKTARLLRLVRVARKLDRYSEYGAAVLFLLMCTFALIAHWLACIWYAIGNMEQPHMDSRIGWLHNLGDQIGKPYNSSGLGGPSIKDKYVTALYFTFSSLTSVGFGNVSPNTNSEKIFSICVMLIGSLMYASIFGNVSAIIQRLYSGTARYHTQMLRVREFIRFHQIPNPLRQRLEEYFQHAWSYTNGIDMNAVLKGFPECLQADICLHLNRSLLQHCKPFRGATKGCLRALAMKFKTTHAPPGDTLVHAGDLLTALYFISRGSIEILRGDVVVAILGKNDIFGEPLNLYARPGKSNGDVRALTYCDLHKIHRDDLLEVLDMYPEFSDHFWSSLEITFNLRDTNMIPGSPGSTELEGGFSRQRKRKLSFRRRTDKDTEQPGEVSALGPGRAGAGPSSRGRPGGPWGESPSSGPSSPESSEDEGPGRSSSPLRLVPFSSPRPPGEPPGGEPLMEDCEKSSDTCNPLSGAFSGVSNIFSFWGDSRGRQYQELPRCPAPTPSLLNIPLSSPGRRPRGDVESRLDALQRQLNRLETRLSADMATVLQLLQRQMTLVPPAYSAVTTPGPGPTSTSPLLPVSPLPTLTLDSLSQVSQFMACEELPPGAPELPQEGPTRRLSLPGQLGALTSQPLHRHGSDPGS

| SMILES | hERG current change (%, negative = inhibition) at 10uM [%] |
| --- | --- |
| CN1CCN(c2ccc(S(=O)(=O)N3CCCCC3)cc2NC(=O)/C=C/c2ccc(Cl)c([N+](=O)[O-])c2)CC1 | -17.4 |
| S=c1[nH]c2ccccc2n2c(=S)[nH]nc12 | 5.26 |
| COc1cc(NC(=O)c2cc3ccccc3cc2OC)ccc1NC(=O)c1cccs1 | 9.15 |
| O=C(Oc1cccc(C(=S)N2CCOCC2)c1)c1ccc([N+](=O)[O-])cc1[N+](=O)[O-] | -14.4 |
| CN(C)/C=C1\C(=O)NN=C1C(F)(F)F | 4.44 |
| COc1ccc(N2CCN(S(=O)(=O)c3cc4c5c(c3)C(C)C(=O)N5CCC4)CC2)cc1 (stereo not shown) | 3.36 |
| Cc1cccc(-c2nsc(SCC(=O)NCc3ccco3)n2)c1 | 15 |
| OCCC1CN(Cc2cccc3c2OCO3)CCN1Cc1ccccc1 (stereo not shown) | -3.38 |
| Cc1c(Cl)c([N+](=O)[O-])nn1CC(=O)Nc1ccc2c(c1)OCO2 | 18.4 |
| O=C(CN1CCCCCC1)Nc1ccc(Cl)cn1 | 1.45 |
| COc1ccc(C/C(C)=N/NC(=O)c2ccncc2)cc1 | -7.41 |
| COc1ccc(C(=O)NCc2nnc(SCC(=O)N3CCOCC3)o2)cc1OC | 13.7 |
| Cc1ccc(CNC(=O)COC(=O)C2CCN(S(=O)(=O)c3cccs3)CC2)cc1 | -50.5 |
| CN(CC(=O)Nc1ccccc1Br)C(=O)CN1CCN(c2ccccc2Cl)CC1 | -29.6 |
| O=C(Nc1ccnn1C1CCN(C/C=C/c2ccc(F)cc2)CC1)C1CCCC1 | -76.2 |
| N#CCCn1cc(C(=O)Nc2ccccc2Cl)c(-c2ccc(F)cc2)n1 | 14 |
| CCN(CC)CCn1c(=S)[nH]c2ccc(Br)cc2c1=O | -66.7 |
| C[C@H]1CCC(=O)N([C@H](COc2ccccc2)Cc2ccccc2)CC1 | -42.7 |
| COc1cc(OC)c(OC)cc1CNCCc1cccc(F)c1.O=C(O)C(=O)O | -15.2 |
| CCOc1ccc(CCNC(=O)Nc2ccccc2C)cc1OCC | 5.4 |

| SMILES | hERG current change (%, negative = inhibition) at 10uM [%] |
| --- | --- |
| c1ccc(Cn2cc(CSc3ccccc3)nn2)cc1 | -11 |
| COc1ccc(-c2cnc(NCc3cc4c(cc3[N+](=O)[O-])OCO4)n2C)cc1 | -48.4 |
| CSCCC(NC(=O)c1ccccc1Br)C(=O)N1CCN(C(C)=O)CC1 (stereo not shown) | 8.22 |
| COc1ccc(CN2CCN(CC=C(C)C)C(CCO)C2)cc1Cn1cccn1 (stereo not shown) | -31.2 |
| O=C(COC(=O)C1(c2ccc(F)cc2)CCCC1)NC1CC1 | 0.676 |
| CCCCCCC/C=N/Nc1nnc(Cc2ccccc2)c(=O)[nH]1 | 33.2 |
| CCOC(=O)C1CCCN(C(=O)c2ccc(CS(=O)(=O)c3ccc(C)cc3)o2)C1 (stereo not shown) | -20.4 |
| O=C(NCCS(=O)(=O)NCc1ccc(F)cc1)c1ccc2c(c1)OCO2 | -39.8 |
| O=c1[nH]nc(Sc2ncnc3sccc23)n1CCc1ccccc1 | -18.3 |
| CCOc1ccccc1CN1CCN(Cc2cccc3c2OCO3)CC1CCO (stereo not shown) | -62.6 |
| Cc1cccn2c(=O)c3cc(C(=O)NC4CCCC4)c(=N)n(CC4CCCO4)c3nc12 (stereo not shown) | -74.4 |
| CCc1nnc(NC(=O)c2c(-c3ccccc3)noc2C)s1 | 10.2 |
| CCOC(=O)C1C(c2ccc(O)cc2)NC(=O)NC1(O)C(F)(F)F (stereo not shown) | 2.48 |
| COc1cc(C(CCN2CCOCC2)c2c(OC)cc(OC)c3c(C)cc(=O)oc23)cc(OC)c1OC (stereo not shown) | -79.3 |
| Cc1cccc(N(Cc2ccccc2)C(=O)CSC(C)C(=O)Nc2cc(C)on2)c1 (stereo not shown) | -53 |
| O=C(COC(=O)c1cccc(O)c1)NC(=O)Cc1ccccc1 | 3.25 |
| Cc1cccc2c1N(C)C(=O)C2=O | 17.1 |
| CSc1nc(SCC(=O)NCc2ccco2)c2c3c(sc2n1)CN(C)CC3 | -0.986 |
| O=C(COc1ccccc1Cl)NCCCNC(=O)c1cnccn1 | 5.28 |
| COc1ccc(CN2CCCC(C(=O)N3CCCC3)C2)c(OC)c1.O=C(O)C(=O)O (stereo not shown) | -9.41 |

| SMILES | hERG current change (%, negative = inhibition) at 10uM [%] |
| --- | --- |
| CCOc1ccc(CCNC(=O)CCC(=O)N2CCSc3ccccc32)cc1OCC | -2.52 |
| CN(CC1CCCN(CCc2ccc(Cl)cc2)C1)C(=O)CC(F)(F)F (stereo not shown) | -60.5 |
| CCCN1CCN(CCCNC(=S)Nc2ccc(OC)cc2)CC1 | -22.8 |
| COc1ccc(/C=C/c2nc3sc4c(c3c(=O)o2)CCC4)cc1 | 4.28 |
| CC(C)C(OC(=O)c1ccco1)C(=O)NCc1cccs1 (stereo not shown) | -0.362 |
| COc1cccc(C(=O)N2CCCC(CCC(=O)NCc3ccc(F)c(F)c3)C2)c1 (stereo not shown) | -17.5 |
| CN1C(C(=O)NCCc2cccs2)CC2Cn3c(nc4ccccc43)C21 (stereo not shown) | -27.3 |
| N#CCCn1cc(C=C2C(=O)NC(=O)NC2=O)c(-c2ccccc2)n1 | 25.2 |
| Cc1cc(NC(=O)C(C)SCC(=O)OCc2ccc(Cl)cc2Cl)no1 (stereo not shown) | 1.04 |
| CC(C)(C)NC(=O)C(c1ccc(O)cc1)N(C(=O)Cn1nnc(-c2ccc(F)cc2)n1)c1ccccc1F (stereo not shown) | -1.66 |
| Cc1ncc(CN2CCCC(C(=O)Nc3ccc(-c4cccc(F)c4)cc3)C2)n1C (stereo not shown) | -69.5 |
| Cc1ccc2cc(C)c3nnc(SCC(=O)c4cccs4)n3c2c1C | -23.1 |
| Cc1cnc(NC(=O)CSc2nnc(-c3cccs3)n2C)s1 | -59.4 |
| CC(=O)Nc1c(C(=O)O)oc2ccc(Cl)cc12 | 2.23 |
| CCS(=O)(=O)NCc1nnc2n1-c1ccc(Cl)cc1C(c1ccccc1)=NC2 | 12.6 |
| O=C(c1cc2ccccc2s1)N1CCN(c2ccccn2)CC1 | -11.5 |
| Clc1ccc(CNc2nnnn2-c2ccccc2)c(Cl)c1 | 20.7 |
| COc1ccc(C2CC(c3ccccc3)Nc3nc(N)nn32)cc1 (stereo not shown) | -25 |
